Here are results for 39 compounds from PubChem BioAssay (NCATS).

Unmarked numbers belong to inactive results. The rule behind the calls is not given here. Where only a bound is given, the exact number is not on record here.
Potency is the fitted concentration of half-maximal effect.

The experiment concerns HIV-1 nucleocapsid protein NCp7 (binding to TG oligonucleotide). The experiment in a line: HIV Nucleocapsid (AID 346).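 Note: potency is for inhibitors that block NC binding and lower polarization.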 Particulars: HIV-1 NC / fluorescein-TGTGTGTG probe, fluorescence polarization. An outline of the steps:
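Reagents dispensed (10 nM TG4xF, 100 nM HIV-1 NC), plates spun, compounds pin-transferred, then incubated 1 hr at room temperature before FP imaging. Buffer: Hepes pH 7.5, 250mM NaCl, 1uM ZnCl2, 100 uM TCEP, 5 mM 2-mercaptoethanol.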
Regarding `COc1ccc(C(=O)N2CCC3(CCN(C(=O)Nc4cccc(C#N)c4)CC3)CC2)cc1`, the Potency was above 20 µM.

As for `CNc1nc(-c2ccc(C(=O)N(C)C)cc2)nc2ccccc12`, the Potency is above 20 µM.

For the compound `CC(C)CN1CCCC2(CCN(C(=O)c3cccn3C)CC2)C1`, the Potency is above 20 µM.

Take `Cc1noc(C)c1C(=O)N1CCC2(CCN(C(=O)Nc3ccccc3)CC2)CC1`: the Potency was above 20 µM.

For `CN(C)c1ccc(-c2nccc(Nc3ccc(F)cc3)n2)cc1`, the Potency is above 20 µM.

Consider `N#CCCn1c(=O)c(-c2ccccc2)nc2cnc(OCc3ccccc3)nc21`, for which the Potency was above 20 µM.

For the compound `Cc1cnc(CNc2cc(-c3ccccc3C)ncn2)cn1`, the Potency is above 20 µM.

With `CN1CCN(c2ncc3nc(-c4cc(F)cc(F)c4)c(=O)n(C)c3n2)CC1`, the Potency is above 20 µM.

Consider `c1cncc(CNc2ncnc3ccc(-c4cccnc4)cc23)c1`, for which the Potency was above 20 µM.

Consider `CN1CCN(c2nc(-c3ccc4c(c3)OCO4)nc3ccccc23)CC1`, for which the Potency was above 20 µM.

Regarding `O=C(c1ccco1)N1CCC[C@@]2(CCN(Cc3ccccc3)C2)C1`, the Potency is above 20 µM.

Consider `COc1cccc(-c2nccc(NCc3cnc(C)cn3)n2)c1`, for which the Potency is above 20 µM.

Turning to `CN(C)c1ccc(-c2cc(NCc3ccccc3)ncn2)cc1`, the Potency is above 20 µM.

As to `COc1ccc(C(=O)N2CCC[C@@]3(CCN(c4ncccn4)C3)C2)cc1`, the Potency is above 20 µM.

With `Cc1nc2cnc(Nc3ccccc3)nc2n(C[C@H]2CCCO2)c1=O`, the Potency is above 20 µM.

For `CC(C)NC(=O)N1CC[C@@]2(CCCN(C(=O)c3ccncc3)C2)C1`, the Potency was above 20 µM.

For the compound `CN(C)c1ncc2nc(-c3ccccc3)c(=O)n(-c3ccccc3)c2n1`, the Potency was above 20 µM.

Take `Cc1ccccc1-c1cc(-n2ccnc2)ncn1`: the Potency is above 20 µM.

With `O=C(Nc1cccc(F)c1)N1CCC2(CCNCC2)CC1`, the Potency is above 20 µM.

`COC(=O)N1CCC2(CCCN(Cc3ccccc3)C2)CC1`: the Potency was above 20 µM.

`c1ccc(CNc2ccnc(-c3cccnc3)n2)cc1`: the Potency was above 20 µM.

Regarding `COc1ccc(C(=O)N2CCC3(CC2)CN(C(=O)Nc2ccccc2)C3)cc1`, the Potency is above 20 µM.

Regarding `CN(C)C(=O)c1ccc(-c2cncnc2-n2ccnc2)cc1`, the Potency is above 20 µM.

As for `CCNc1ncc2nc(-c3cccs3)c(=O)n(CCc3ccccc3)c2n1`, the Potency is above 20 µM.

Turning to `COc1ncc2nc(-c3ccccc3)c(=O)n(C[C@H]3CCCO3)c2n1`, the Potency is above 20 µM.

As to `c1ccc(-c2cccc(N3CCCC4(CCNCC4)C3)c2)cc1`, the Potency is above 20 µM.

`COc1ccc(Oc2ncc3nc(-c4cc(F)cc(F)c4)c(=O)n(C)c3n2)cc1`: the Potency is above 20 µM.

Consider `CN(C)c1ncc2nc(-c3ccc(F)cc3)c(=O)n(C)c2n1`, for which the Potency was above 20 µM.

With `O=S(=O)(c1ccccc1)N1CCC[C@@]2(CCN(Cc3nccs3)C2)C1`, the Potency is above 20 µM.

Take `CC(=O)NCCNc1ncnc2ccc(-c3ccccc3C(F)(F)F)cc12`: the Potency is above 20 µM.

With `CCNc1ncc2nc(CCc3ccccc3)c(=O)n(-c3ccc(OC)cc3)c2n1`, the Potency was above 20 µM.

`CC(C)CN1CC2(CCN(S(=O)(=O)c3ccccc3)CC2)C1`: the Potency was above 20 µM.

Take `O=C(c1csnn1)N1CCC[C@@]2(CCN(c3ccccc3)C2)C1`: the Potency was above 20 µM.

Take `Cn1cc(-c2nc3cnc(N4CCNCC4)nc3n(C)c2=O)c2ccccc21`: the Potency was above 20 µM.

As to `COc1ccc(NC(=O)N2CC3(CCNCC3)C2)cc1`, the Potency was above 20 µM.

For the compound `O=C(c1cc(C(F)(F)F)cc(C(F)(F)F)c1)N1CCC2(CC1)CN(Cc1ccccc1)C2`, the Potency is above 20 µM.

Consider `CN(C)c1ncnc2ccc(-c3ccc4c(c3)OCO4)cc12`, for which the Potency was above 20 µM.

With `COCC(=O)N1CCC2(CC1)CN(Cc1ccc(C#N)cc1)C2`, the Potency was above 20 µM.

On to `O=c1c(-c2ccc(Cl)cc2)nc2cnc(N3CCNCC3)nc2n1Cc1cccs1`, for which the Potency was above 20 µM.
